Measured values as given in PubChem BioAssay (Tox21).
Values joined by “and” are separate entries in the source; they are usually repeats but may differ in a detail not shown here. Equal entries are not always repeated. Inconclusive results are not listed. Some compounds were tested as several samples or in several runs, with calls that do not always agree. Active and inactive are the calls of the source. Unless noted, calls follow the shape of the full dose curve.

Key:
[1] = Nuclear factor erythroid 2-related factor 2/antioxidant responsive element (Nrf2/ARE) small molecule agonists: qHTS cell viability counter screen in human keratinocytes (AID 1919968; active = well fitted curve in the direction sought with a large enough effect in the repeat runs; an effect the other way counts as inactive or inconclusive; also: nearly all actives have a fitted effect of over 55% in size; also: potency is read from the fitted curve at half-maximal effect)
Summary of the method: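 Cytotoxicity was multiplexed with the Nrf2/ARE luciferase assay in the same wells. Stably transfected HaCaT keratinocytes were treated with test compounds for 23 h at 37 C. Cell viability was then measured by CellTiter-Fluor fluorescence.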

[2] = Nuclear factor erythroid 2-related factor 2/antioxidant responsive element (Nrf2/ARE) small molecule agonists: luciferase reporter gene qHTS assay in human keratinocytes (AID 1919969); also: nearly all actives have a fitted effect of over 35% in size; also: potency is read from the fitted curve at half-maximal effect
[3] = target: Gonadotropin-releasing hormone receptor (Homo sapiens) (UniProt P30968); test: Human gonadotropin-releasing hormone receptor (GnRHR) small molecule agonists, calcium flux assay in GnRHR-HEK293 cells (AID 1920063); also: nearly all actives have a fitted effect of over 35% in size
Chain of Gonadotropin-releasing hormone receptor (Homo sapiens) (P30968 whole entry, looked up): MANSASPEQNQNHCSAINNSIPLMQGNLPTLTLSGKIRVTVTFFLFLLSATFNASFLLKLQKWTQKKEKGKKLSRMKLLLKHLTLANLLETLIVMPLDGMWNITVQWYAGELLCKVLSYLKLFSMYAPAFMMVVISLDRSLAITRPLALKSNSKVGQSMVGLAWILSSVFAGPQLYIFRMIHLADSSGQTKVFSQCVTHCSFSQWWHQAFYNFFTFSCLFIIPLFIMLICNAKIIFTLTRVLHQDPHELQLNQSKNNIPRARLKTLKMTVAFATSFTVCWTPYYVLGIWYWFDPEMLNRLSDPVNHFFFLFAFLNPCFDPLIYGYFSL
Summary of the method: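 Agonist activity was measured as intracellular calcium flux in HEK293 cells engineered to stably express human GnRHR. After dye loading for 1 hour at 37 C, compounds in DMSO were added and fluorescence was followed for 3 minutes.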

[4] = target: KiSS-1 receptor (Homo sapiens) (UniProt Q969F8); test: Human kisspeptin (KISS1R) small molecule agonists, calcium flux assay in KISS1R-HEK293 cells (AID 1920064; active = well fitted curve in the direction sought with a large enough effect in the repeat runs; an effect the other way counts as inactive or inconclusive)
Chain of KiSS-1 receptor (Homo sapiens) (Q969F8 whole entry, looked up): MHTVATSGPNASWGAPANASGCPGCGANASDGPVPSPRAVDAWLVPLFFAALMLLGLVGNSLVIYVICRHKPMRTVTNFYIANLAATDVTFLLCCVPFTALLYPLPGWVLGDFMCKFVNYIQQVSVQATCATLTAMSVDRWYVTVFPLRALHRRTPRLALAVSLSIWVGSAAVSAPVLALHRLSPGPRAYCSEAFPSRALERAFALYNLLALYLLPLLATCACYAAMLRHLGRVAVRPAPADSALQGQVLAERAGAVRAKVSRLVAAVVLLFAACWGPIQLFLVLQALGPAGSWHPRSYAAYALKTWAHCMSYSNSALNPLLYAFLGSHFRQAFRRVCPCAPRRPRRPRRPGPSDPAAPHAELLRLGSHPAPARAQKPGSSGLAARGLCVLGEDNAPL
Summary of the method: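 Agonist activity is monitored as intracellular calcium rise in engineered HEK293 cells carrying human KISS1R. Cells are dye-loaded for 1 h at 37 C before compound addition, and fluorescence is recorded for 3 min.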

[5] = G protein-coupled receptor (GPCR) small molecule agonists, calcium flux assay: HEK293 wild type cell line counter screen (AID 1920065)
Summary of the method: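 Seed cells, incubate 18 h (37 C, 5% CO2); add calcium dye, 1 h at 37 C; pin-transfer compounds, ATP control or DMSO; read fluorescence 480/540 nm each second for 3 min.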

[6] = p53 small molecule agonists, cell-based qHTS assay with human liver microsomes: qHTS cell viability counter screen (AID 1963579); also: nearly all actives have a fitted effect of over 45% in size; also: potency is read from the fitted curve at half-maximal effect
Summary of the method: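 Cytotoxicity counter screen: p53RE-bla, 4,000 cells/well; 5 h settle, 37 C/5% CO2; cpd + HLM 0.5 mg/mL + NADPH 0.5 mg/mL (final); 16 h, 37 C; CellTiter-Glo, 30 min RT, luminescence.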

[7] = p53 small molecule agonists, cell-based qHTS assay with rat liver microsomes: qHTS cell viability counter screen (AID 1963580); also: nearly all actives have a fitted effect of over 45% in size; also: potency is read from the fitted curve at half-maximal effect
Summary of the method: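 After the beta-lactamase ratio was read, CellTiter-Glo was added to the same wells and luminescence measured at 30 min; cells had been treated 16 h at 37 C with compounds, rat liver microsomes and NADPH (0.5 mg/mL final each).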

[8] = target: 5-hydroxytryptamine receptor 2A (Homo sapiens) (UniProt P28223); test: 5-hydroxytryptamine receptor 2A (HTR2A) small molecule antagonists, cell-based qHTS assay (AID 1963586); also: nearly all actives have a fitted effect of over 45% in size
Chain of 5-hydroxytryptamine receptor 2A (Homo sapiens) (P28223 whole entry, looked up): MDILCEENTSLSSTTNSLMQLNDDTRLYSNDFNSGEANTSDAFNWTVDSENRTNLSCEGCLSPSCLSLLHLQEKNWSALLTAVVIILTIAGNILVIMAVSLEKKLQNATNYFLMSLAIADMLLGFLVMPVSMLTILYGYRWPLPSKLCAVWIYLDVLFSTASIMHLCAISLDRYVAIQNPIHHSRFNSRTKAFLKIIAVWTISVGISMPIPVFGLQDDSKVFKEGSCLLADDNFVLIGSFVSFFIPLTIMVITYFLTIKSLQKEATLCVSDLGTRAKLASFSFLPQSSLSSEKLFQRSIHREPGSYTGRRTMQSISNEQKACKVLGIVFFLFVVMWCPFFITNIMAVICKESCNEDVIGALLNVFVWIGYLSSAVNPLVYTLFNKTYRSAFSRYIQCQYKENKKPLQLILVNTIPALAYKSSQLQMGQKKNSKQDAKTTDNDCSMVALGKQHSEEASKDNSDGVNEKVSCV
Summary of the method: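 CHO cells stably expressing human HTR2A were plated for 18 h at 37 C, then loaded with calcium dye for 1 h. Compounds were preincubated 5 min at room temperature before DOI (4 nM solution) was added. Kinetic fluorescence was read for 3 min.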

[9] = target: 5-hydroxytryptamine receptor 2A (Homo sapiens) (UniProt P28223); test: 5-hydroxytryptamine receptor 2A (HTR2A) small molecule agonists, cell-based qHTS assay (AID 1963587); also: nearly all actives have a fitted effect of over 30% in size
Summary of the method: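 CHO cells stably expressing human HTR2A, plated 18 h, loaded with calcium dye 1 h at 37 C. Agonist mode: compounds added and intracellular calcium fluorescence recorded kinetically for 2 min at 1 sec intervals.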

[10] = target: Muscarinic acetylcholine receptor M1 (Homo sapiens) (UniProt P11229); test: Cholinergic receptor muscarinic 1 (CHRM1) small molecule agonists, cell-based qHTS assay (AID 1963589); also: nearly all actives have a fitted effect of over 35% in size
Chain of Muscarinic acetylcholine receptor M1 (Homo sapiens) (P11229 whole entry, looked up): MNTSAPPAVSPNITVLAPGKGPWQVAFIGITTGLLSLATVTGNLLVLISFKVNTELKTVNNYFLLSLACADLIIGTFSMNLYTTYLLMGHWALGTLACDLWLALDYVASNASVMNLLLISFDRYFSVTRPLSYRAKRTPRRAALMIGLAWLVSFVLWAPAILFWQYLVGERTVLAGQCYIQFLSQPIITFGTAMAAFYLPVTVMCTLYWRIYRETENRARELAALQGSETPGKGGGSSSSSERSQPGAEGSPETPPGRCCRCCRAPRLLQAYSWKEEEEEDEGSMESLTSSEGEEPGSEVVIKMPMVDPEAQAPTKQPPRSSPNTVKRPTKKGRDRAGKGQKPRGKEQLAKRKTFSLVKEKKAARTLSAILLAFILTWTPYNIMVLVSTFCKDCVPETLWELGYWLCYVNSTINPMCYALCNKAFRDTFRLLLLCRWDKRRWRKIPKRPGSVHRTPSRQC
Summary of the method: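 Cells were plated and incubated 18 h at 37 C/5% CO2, loaded with calcium dye for 1 h at 37 C, then treated with compounds in DMSO. Fluorescence was recorded kinetically at 1 sec intervals.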

[11] = cAMP Responsive Elements (CRE) small molecule agonists, cell-based qHTS assay (AID 1963590)
Summary of the method: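 Cells carrying a CRE-driven beta-lactamase reporter (HEK 293T) are seeded, incubated overnight (18 h), and treated with test compounds for 3 h at 37 C; reporter activity is then detected with a FRET substrate after 2 h at room temperature.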

[12] = cAMP Responsive Elements (CRE) small molecule antagonists, cell-based qHTS assay (AID 1963591; active = well fitted inhibition curve with a large enough effect in the signal ratio in the repeat runs, not every such curve was filed as active; the % refers to the signal ratio)
Summary of the method: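 Cells (CRE-bla HEK 293T, DMEM with 10% dialyzed FBS and 25 mM HEPES) are seeded and incubated 18 h. Compounds are added with NKH477 agonist at 0.25 uM final for 3 h, then FRET substrate for 2 h.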

[13] = target: Beta-2 adrenergic receptor (Homo sapiens) (UniProt P07550); test: Adrenergic beta2 receptor (ADRB2) small molecule agonists, cell-based qHTS assay (AID 1963593);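 also: CHO cells stably overexpressing human ADRB2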
Chain of Beta-2 adrenergic receptor (Homo sapiens) (P07550 whole entry, looked up): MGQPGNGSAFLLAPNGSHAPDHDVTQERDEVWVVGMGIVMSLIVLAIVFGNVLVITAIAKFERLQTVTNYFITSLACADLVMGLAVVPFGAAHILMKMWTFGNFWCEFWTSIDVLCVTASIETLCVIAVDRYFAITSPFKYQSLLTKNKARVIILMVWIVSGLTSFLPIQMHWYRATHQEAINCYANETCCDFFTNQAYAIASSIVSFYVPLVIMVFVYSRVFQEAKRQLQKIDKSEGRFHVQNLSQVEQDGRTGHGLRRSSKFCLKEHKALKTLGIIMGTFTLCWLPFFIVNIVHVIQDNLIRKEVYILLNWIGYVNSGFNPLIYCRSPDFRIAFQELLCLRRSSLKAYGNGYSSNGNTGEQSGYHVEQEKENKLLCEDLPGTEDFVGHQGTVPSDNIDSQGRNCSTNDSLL
Summary of the method: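 CHO cells stably over-expressing ADRB2 were plated overnight at 37C, then dosed with compounds plus a stimulation mix containing 100uM IBMX and 25uM Ro-20-1724 for 0.5hr at room temperature. cAMP was measured by HTRF competition, 1hr.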

[14] = target: D(2) dopamine receptor (Homo sapiens) (UniProt P14416); test: Dopamine D2 receptor (DRD2) small molecule agonists, cell-based qHTS assay (AID 1963594); also: nearly all actives have a fitted effect of over 35% in size
Chain of D(2) dopamine receptor (Homo sapiens) (P14416 whole entry, looked up): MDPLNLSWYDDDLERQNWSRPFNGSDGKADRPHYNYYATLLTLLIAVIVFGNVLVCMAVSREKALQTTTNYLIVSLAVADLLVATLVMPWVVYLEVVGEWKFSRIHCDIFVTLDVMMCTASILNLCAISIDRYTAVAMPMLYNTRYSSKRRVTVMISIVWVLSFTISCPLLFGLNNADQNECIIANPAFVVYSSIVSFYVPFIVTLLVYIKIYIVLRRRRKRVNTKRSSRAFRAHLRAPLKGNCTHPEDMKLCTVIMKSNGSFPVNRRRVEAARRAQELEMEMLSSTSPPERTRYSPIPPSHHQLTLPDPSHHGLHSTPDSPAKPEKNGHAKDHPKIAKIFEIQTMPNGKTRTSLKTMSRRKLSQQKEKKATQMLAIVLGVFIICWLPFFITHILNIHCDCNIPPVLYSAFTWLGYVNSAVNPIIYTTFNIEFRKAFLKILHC
Summary of the method: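 HEK293 cells stably expressing human DRD2, pre-treated with PDE inhibitor Ro20-1724 (0.1 mM final) and compound 10 min at room temperature, then stimulated with NKH477 (200nM […]) for 30 min. cAMP read by HTRF (665/620 nm).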

[15] = target: D(2) dopamine receptor (Homo sapiens) (UniProt P14416); test: Dopamine D2 receptor (DRD2) small molecule antagonists, cell-based qHTS assay (AID 1963595; active = well fitted inhibition curve with a large enough effect in the signal ratio in the repeat runs, with a control signal flat; the % refers to the signal ratio)
Summary of the method: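 HEK293 cells stably expressing DRD2, preincubated with 0.1 mM Ro20-1724 and compounds 10 min, were stimulated with 200 nM NKH477 plus 12 nM quinpirole for 30 min at room temperature; cAMP measured by HTRF (665/620 nm).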

[16] = target: Muscarinic acetylcholine receptor M1 (Homo sapiens) (UniProt P11229); test: Cholinergic receptor muscarinic 1 (CHRM1) small molecule antagonists, cell-based qHTS assay (AID 1963588); also: nearly all actives have a fitted effect of over 40% in size; also: potency is read from the fitted curve at half-maximal effect
Summary of the method: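 Compounds were tested at 15 concentrations in three independent runs. Dye-loaded CHRM1-CHO cells were exposed 5 min at room temperature before stimulation by acetylcholine added at 50nM. Intracellular calcium was read kinetically on FDSS for 3 min.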

[17] = target: Beta-2 adrenergic receptor (Homo sapiens) (UniProt P07550); test: Adrenergic beta2 receptor (ADRB2) small molecule antagonists, cell-based qHTS assay (AID 1963592); also: series mostly up to about 92 µM; nearly all actives have a fitted effect of over 50% in size
Summary of the method: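 Assay format: CHO-ADRB2 cells, 18-20hr seeding at 37C/5% CO2, then compound plus 1nM isoproterenol agonist mix for 0.5hr RT. Homogeneous time-resolved fluorescence cAMP detection after 1hr, expressed as 665/615 nm ratio.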

[18] = p53 small molecule agonists, cell-based qHTS assay: qHTS cell viability counter screen (AID 1963581); also: nearly all actives have a fitted effect of over 45% in size
Summary of the method: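 Viability was counter-screened in parallel with the p53 agonist reporter by measuring intracellular ATP luminescence in the same HCT-116 p53RE-bla wells after 16 h compound treatment at 37 C.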

[19] = p53 small molecule agonists, cell-based qHTS assay with human liver microsomes (AID 1963577);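 also: p53 response element beta-lactamase reporter cells with liver microsomes plus NADPH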
Summary of the method: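 Fluorescence of the beta-lactamase reporter in p53RE-bla cells, detected with LiveBLAzer substrate (2 h, room temperature, dark), served as the read-out after 16 h compound exposure at 37 C with human liver microsomes and NADPH, each 0.5 mg/mL final.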

[20] = p53 small molecule agonists, cell-based qHTS assay (AID 1963582; active = well fitted activation curve with a large enough effect in the signal ratio in the repeat runs, not every such curve was filed as active; the % refers to the signal ratio)
Summary of the method: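 Cells carrying a p53-responsive bla reporter are treated with test compounds for 16 h at 37 C; beta-lactamase activity is then detected with LiveBLAzer B/G FRET substrate after 2 h at room temperature.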

Measured: Potency

Nc1ncn[nH]1
inactive: [1] | [2] | [3] | [4] | [5] | [6] | [7] | [8] | [9] | [10] | [11] | [12] | [13] | [14] | [15]

CCc1cnc(C2=NC(C)(C(C)C)C(=O)N2)c(C(=O)O)c1 (centres undefined)
inactive: [1] | [2] | [3] | [4] | [5] | [6] | [7] | [8] | [16] | [11] | [12] | [17] | [13] | [14] | [15]

O=c1[nH]c(=O)n(Cl)c(=O)n1Cl
inactive: [1] | [2] | [3] | [4] | [5] | [6] | [7] | [18] | [8] | [9] | [10] | [11] | [12] | [17] | [14] | [15]

COc1ccccc1N
inactive: [1] | [3] | [4] | [5] | [6] | [7] | [18] | [11] | [12] | [17] | [13] | [14] | [15]
61.1 µM (active) and inactive: [2]

O=Cc1cccc(Oc2ccccc2)c1
inactive: [1] | [2] | [3] | [4] | [5] | [6] | [7] | [18] | [8] | [9] | [11] | [12] | [17] | [13] | [15]

CC(C)=C[C@@H]1[C@@H](C(=O)OCc2coc(Cc3ccccc3)c2)C1(C)C
inactive: [1] | [2] | [3] | [4] | [5] | [7] | [18] | [8] | [9] | [16] | [10] | [11] | [12] | [17] | [13] | [14] | [15]

COP(=O)(OC)OC=C(Cl)Cl
412 nM (active) and inactive: [7]
inactive: [1] | [3] | [4] | [5] | [18] | [11] | [12] | [14]
55 µM (active) and inactive: [2]

O=C(NC(=O)c1c(F)cccc1F)Nc1cc(Cl)c(OC(F)(F)C(F)C(F)(F)F)cc1Cl (centres undefined)
active: [16] 9.42 µM
inactive: [1] | [2] | [3] | [4] | [19] | [6] | [7] | [18] | [20] | [8] | [9] | [10] | [11] | [12] | [17] | [13]

CC(=O)/C=C/c1ccccc1
inactive: [1] | [3] | [4] | [5] | [7] | [18] | [8] | [9] | [16] | [10] | [11] | [12] | [17] | [13] | [14] | [15]
60 µM (active) and inactive: [2]

O=P1(NCCCl)OCCCN1CCCl (centres undefined)
inactive: [1] | [2] | [3] | [4] | [5] | [6] | [7] | [18] | [11] | [12] | [17] | [13] | [14] | [15]

CCN(CC)C(=S)S
inactive: [2] | [3] | [4] | [5] | [7] | [18] | [8] | [9] | [10] | [11] | [12] | [17] | [13] | [15]
active: [1] 27.5 µM and 7.65 µM and 13.7 µM
29.1 µM (active) and inactive: [6]

CNC(=O)Oc1ccccc1C1OCCO1
inactive: [1] | [2] | [3] | [4] | [19] | [6] | [7] | [18] | [20] | [8] | [9] | [16] | [10] | [11] | [12] | [17] | [13] | [14] | [15]

O=[N+]([O-])c1ccc(Cl)c(Cl)c1
inactive: [1] | [2] | [3] | [4] | [5] | [7] | [18] | [8] | [9] | [16] | [10] | [11] | [12] | [17] | [14] | [15]

C=C(C)CCl
inactive: [1] | [2] | [3] | [4] | [19] | [6] | [7] | [18] | [20] | [8] | [16] | [11] | [17] | [14] | [15]

[N-]=[N+]=CC(=O)OC[C@H](N)C(=O)O
inactive: [1] | [2] | [3] | [4] | [19] | [6] | [7] | [18] | [20] | [11] | [12] | [13] | [14] | [15]

COC(=O)c1sccc1S(=O)(=O)NC(=O)Nc1nc(C)nc(OC)n1
inactive: [1] | [2] | [3] | [4] | [19] | [6] | [7] | [18] | [20] | [8] | [9] | [16] | [10] | [12] | [17] | [13] | [14] | [15]

N#CC(c1ccccc1)c1ccccc1
inactive: [1] | [2] | [3] | [4] | [19] | [6] | [7] | [18] | [20] | [8] | [9] | [16] | [11] | [17] | [13] | [14]
